p53ts 39C kill: kills p53ts cells at the nonpermissive temperature; Potency, µM (series often up to 46.1 µM), actives largely listed as cytotoxic; 130,000 compounds, 1.5% hits; AID 902; H1299-p53A138V viability at 39C, ATP luminescence, 24 h; further: nearly all actives have a fitted effect of over 55% in size
FLuc inh: blocks Photinus pyralis firefly luciferase activity | P08659 | purified firefly luciferase, luminescence, 8 min | Potency, µM (top dose mostly 57.1 µM), most hits filed as inhibitors | 72,000 compounds, 2.2% hits | AID 411; further: nearly all actives have a fitted effect of over 40% in size
Target sequence (P08659 whole entry, looked up): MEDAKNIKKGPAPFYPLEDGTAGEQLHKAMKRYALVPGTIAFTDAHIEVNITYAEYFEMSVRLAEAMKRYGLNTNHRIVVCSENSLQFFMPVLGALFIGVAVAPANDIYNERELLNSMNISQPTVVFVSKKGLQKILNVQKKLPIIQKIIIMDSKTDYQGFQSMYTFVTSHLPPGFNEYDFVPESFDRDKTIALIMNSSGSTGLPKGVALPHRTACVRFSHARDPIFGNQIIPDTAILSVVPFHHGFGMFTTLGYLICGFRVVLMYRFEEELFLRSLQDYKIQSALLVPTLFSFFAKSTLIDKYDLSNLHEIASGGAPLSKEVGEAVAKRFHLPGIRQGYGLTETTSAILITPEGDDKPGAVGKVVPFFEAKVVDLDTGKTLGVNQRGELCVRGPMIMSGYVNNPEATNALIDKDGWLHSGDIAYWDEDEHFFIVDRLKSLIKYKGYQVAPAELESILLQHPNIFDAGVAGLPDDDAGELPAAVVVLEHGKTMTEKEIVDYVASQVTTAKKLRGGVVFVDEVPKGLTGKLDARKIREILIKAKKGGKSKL
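Titration-based qHTS; buffer 50 mM imidazole pH 7.2, 50 mM KCl, 7 mM MgCl2, 10 uM ATP, 0.01% Tween 20, 0.05% BSA; luciferase/luciferin detector mix added after compound; 8 min, ambient; luminescence.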
p53ts 32C kill: cytotoxicity in p53ts cells at permissive temperature. H1299-p53A138V at 32C, ATP luminescence viability, 24 h. Potency, µM (titrated, usually from 46.1 µM), most hits filed as cytotoxic. 130,000 compounds, 0.93% hits. AID 924; further: nearly all actives have a fitted effect of over 55% in size
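H1299-p53 A138V cells (temperature-sensitive p53) exposed 24 h to up to 46 uM compound at 32C, where p53 is wild-type in conformation. Viability read as ATP luminescence and normalised to DMSO and 100 uM tamoxifen. AC50 fitted with the Hill equation.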
Of the large screens only hits and unclear results are named; the others gave an inactive call. Compounds with a hit are over-represented: about 2.6% of the library has one in this group of screens. The call rests on the fitted dose curve; in most records, active means well fitted curve in the direction sought with a large enough effect; inconclusive means small, poorly fitted or top-dose-only effect, or another doubt; inactive means no such curve, though single readings can be large; an effect the other way counts as inactive or inconclusive.

N=c1n(CCO)c2ccccc2n1CCOc1ccc(F)cc1	none (no result: FLuc inh)
O=C(CN1C(=O)CCC1=O)Nc1nc(-c2nc3ccccc3s2)cs1	p53ts 39C kill inconclusive, FLuc inh 13µM, p53ts 32C kill inconclusive
C=CCSc1nncn1/N=C/c1ccc(OC)cc1	p53ts 39C kill inconclusive, FLuc inh 25µM
Cc1c(C(=O)OCc2ccccc2)[nH]c2c1C(=O)CC(c1ccc(Cl)cc1)C2 (centres undefined)	none (no result: FLuc inh)
CCN(CC)C(=O)C1=CC(c2ccc3c(c2)OCO3)=NS(=O)(=O)N1C	none (no result: FLuc inh)
CCn1nc(NC(=O)c2cccnc2)c2cc3cccc(C)c3nc21	none
COc1ccc(C(=O)Nc2cc(OC)cc(OC)c2)cc1	p53ts 39C kill inconclusive, FLuc inh 3.98µM, p53ts 32C kill 12.6µM
Cc1cccnc1Nc1nc(-c2ccc(O)cc2O)cs1	FLuc inh 16µM
Cc1ccc(Cl)cc1N1CCN(C(=O)C2CCN(S(=O)(=O)Cc3ccccc3)CC2)CC1	none (no result: FLuc inh)
Cc1ccc2c(c1)c1c3n2CCN[C@H]3CCC1	p53ts 39C kill inconclusive
CC1CCn2c(nc3cc(C(=O)NCCc4ccccc4)ccc32)C1 (centres undefined)	p53ts 39C kill inconclusive, p53ts 32C kill 15.8µM (no result: FLuc inh)
COc1ccc2oc(-c3ccc(C)c(NC(=O)COc4cc(C)cc(C)c4)c3)nc2c1	none (no result: FLuc inh)
COc1ccc(-c2nc3c(Br)c(N)c(Br)cc3o2)cc1	FLuc inh 2.51µM (no result: p53ts 39C kill, p53ts 32C kill)
CCOC(=O)c1sc(NC(=O)c2ccc3ncsc3c2)nc1C	none
CCN(CC)S(=O)(=O)c1ccc2c(c1)N(CC(=O)N1CCN(c3cccc(Cl)c3)CC1)C(=O)CO2	none (no result: FLuc inh)
Cc1cc(C)nc(SC2=CS(=O)(=O)c3ccccc32)n1	p53ts 39C kill inconclusive
CCOc1ccc(NC(=O)Cn2c(=O)c(CNc3ccc(OC)cc3)cc3ccc(OC)cc32)cc1	none (no result: FLuc inh)
COc1ccc(C(=O)CCC(=O)Nc2cc(C)ccc2C)cc1	none (no result: FLuc inh)
Cc1ccc(NC(=O)CSc2nc3n[nH]c(C)c3c(=N)n2-c2cccc(C)c2)cc1	none (no result: FLuc inh)
COc1cc(CN(C(=O)c2oc3ccccc3c2C)C2CCS(=O)(=O)C2)cc(OC)c1OC (centres undefined)	none (no result: FLuc inh)
COc1cc2c(C(=O)N3CCN(c4ccc(F)cc4)CC3)cn(CC(C)C)c(=O)c2cc1OC	none (no result: FLuc inh)
CCOc1ccccc1NC(=O)Nc1ccccc1OCc1cc(=O)n2ccccc2n1	none (no result: FLuc inh)
CCC(=O)Nc1ccc(NC(=O)c2ccccn2)cn1	p53ts 39C kill inconclusive, FLuc inh 39.8µM, p53ts 32C kill inconclusive
Cc1cc(Nc2ccccc2)nc(-c2ccccc2O)n1	none
O=C(Nc1nnc(/N=C/c2ccco2)s1)c1ccc(F)cc1	p53ts 39C kill 13µM, FLuc inh inconclusive, p53ts 32C kill 10µM
O=C(NCc1ccccc1Cl)C1CCC(CNS(=O)(=O)c2ccc(Br)s2)CC1 (centres undefined)	p53ts 39C kill 12.6µM, p53ts 32C kill inconclusive (no result: FLuc inh)
CCCCOc1ccccc1NC(=O)CC1Sc2ccccc2NC1=O (centres undefined)	p53ts 32C kill inconclusive (no result: FLuc inh)
COc1ccc(C(=O)Nc2ccccn2)cc1	none (no result: FLuc inh)
O=[N+]([O-])c1cc(-c2nc(-c3ccco3)no2)ccc1NCc1ccccc1	none (no result: FLuc inh)
C=C1c2cccc(O)c2C(O)=C2C(=O)[C@@]3(O)C(O)=C(C(N)=O)C(=O)[C@@H](N(C)C)[C@@H]3[C@@H](O)[C@H]12	none
CCc1cccc(C)c1NC(=O)CN1C(=O)c2c(c3ccccc3n2C)C1c1ccc(OC)cc1 (centres undefined)	none (no result: FLuc inh)
O=C(NCCN1C(=O)C2C3C=CC(C3)C2C1=O)Nc1cccnc1 (centres undefined)	none
Cc1ccc(-n2c(=O)c3c4c(sc3n(CC(=O)c3ccc(Cl)cc3)c2=O)CCC4)cc1C	none (no result: FLuc inh)
O=C(Nc1nnc(-c2ccccc2)o1)c1ccc(Cl)cc1	none
CN(C)CCNS(=O)(=O)N(C)C	none
Cc1oc(-c2ccccc2)cc1C(=O)Nc1cccc(C(=O)O)c1	none
CCOCCCNCC(O)c1ccccc1 (centres undefined)	none (no result: FLuc inh, p53ts 32C kill)
CC(C)(C)Nc1ncnc2c1cnn2-c1ccccc1	p53ts 39C kill 10µM, FLuc inh 5µM, p53ts 32C kill 7.9µM
CCCc1cc(=O)n2[nH]c(-c3ccccc3)cc2n1	p53ts 39C kill inconclusive, p53ts 32C kill inconclusive
O=C(/C=C\Nc1cccc(F)c1)c1ccc2c(c1)OCO2	p53ts 39C kill 10µM, FLuc inh 0.4µM, p53ts 32C kill 4µM
CCOc1ccccc1C(=O)Oc1c(S(=O)(=O)c2ccc(C)cc2)c(C)nn1-c1ccccc1	none (no result: FLuc inh)
COc1ccccc1CNC(=O)C1CCN(C2=NS(=O)(=O)C(c3ccc(C)c(C)c3)=C2C)CC1	none (no result: FLuc inh)
O=C(CSc1nc2ccsc2c(=O)n1Cc1ccccc1Cl)NCc1ccc(F)cc1	none (no result: FLuc inh)
CCOc1cc(C(=O)CSc2nnc(CNc3ccc(Cl)cc3)o2)ccc1NC(=O)CC	p53ts 39C kill 15.8µM, p53ts 32C kill 15.8µM
Cc1cccc2nc(CSCc3ccco3)cn12	FLuc inh 25µM
CC(=O)Nc1cccc(Cn2cccn2)c1	none
O=c1cc(-c2cccc(O)c2)oc2cccc(O)c12	none (no result: FLuc inh)
Cc1ccc2nc3sc(C(=O)N4CCOCC4)c(N)c3cc2c1	p53ts 39C kill 6.3µM, FLuc inh 2µM, p53ts 32C kill 6.3µM
CC(C)COc1ccc(C(=O)NCc2ccco2)cc1	none
Cc1ccc2c(c1)c1c(c(=O)n(-c3cccc(Cl)c3)c(=O)n1CC(=O)N1CCCC1)n2C	none (no result: FLuc inh)
Cc1ccccc1Nc1c(-c2ccc(Br)o2)nc2ccc(Cl)cn12	none (no result: FLuc inh)
Nc1ccc2c(c1)CCC2=O	FLuc inh 12.6µM
CCc1cccc(NC(=O)c2ccc(CNS(=O)(=O)c3ccc4c(c3)C(C)(C)C(=O)N4C)cc2)c1	none (no result: FLuc inh)
CC(C)Oc1ccc(NC(=O)Oc2ccccc2)cc1	FLuc inh 13µM, p53ts 32C kill inconclusive
COc1ccc(C)cc1-n1nnnc1SCc1cn2ccsc2n1	none
COc1ccc2[nH]cc(CCNC(=O)Nc3ccccc3)c2c1	none (no result: FLuc inh)
COc1cccc(-n2c(=O)c3sc4ccccc4c3n(CC(=O)Nc3ccccc3OC)c2=O)c1	p53ts 39C kill 10µM (no result: FLuc inh)
Cc1cccc(OC(C)C(=O)Nc2ncn[nH]2)c1 (centres undefined)	none (no result: FLuc inh)
COc1cc(OC)c(NC(=O)Nc2ccccc2OCc2cc(=O)n3cc(C)ccc3n2)cc1Cl	none (no result: FLuc inh)
N#CCCn1c(=O)c(-c2ccc(F)cc2)nc2cnc(N3CCOCC3)nc21	none
COc1ccc(C(=O)NCC(c2cccnc2)N2CCN(c3ccc(F)cc3)CC2)cc1OC (centres undefined)	none
Cc1nc2sc(C(c3cccs3)N3CCN(c4ccccc4)CC3)c(O)n2n1 (centres undefined)	p53ts 39C kill inconclusive
COc1ccc(C(O)C(CN2CCOCC2)c2ccccc2)cc1F (centres undefined)	none
CC(C)C(=O)Nc1ccc(NC(=O)c2ccccn2)cn1	p53ts 39C kill 12.6µM, FLuc inh 12.6µM, p53ts 32C kill 7.94µM
O=S(=O)(NCC(c1ccccc1)N1CCc2ccccc21)c1ccc(Cl)cc1 (centres undefined)	p53ts 39C kill 25.1µM (no result: FLuc inh)

Source: PubChem (National Center for Advancing Translational Sciences (NCATS))
